Screening data as filed in PubChem BioAssay.
ATXN2 expr inh = reduces ATXN2 reporter expression in HEK-293 cells; Potency, µM (top dose mostly 57 µM), usual class: inhibitors; 0.72% of 360,000 active; HEK-293 ATXN2-luciferase reporter, luminescence, 24 h; further: nearly all actives have a fitted effect of over 55% in size
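ATXN2-luciferase reporter cells (luciferase flanked by upstream and downstream ATXN2 gene portions) were treated 24 h at 37 °C with compounds at up to 57 uM. SteadyGlo luminescence gave expression; GF-AFC fluorescence gave viability.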
TDP1 cell CPT = DT40-hTDP1 cell growth loss with CPT; chicken DT40 Tdp1-/-;hTDP1 cells + 20 nM CPT, ATP luminescence, 48 h; Potency, µM (top dose mostly 46.2 µM), hits mostly inhibitors; 12% of 420,000 active; further: nearly all actives have a fitted effect of over 55% in size
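Chicken DT40 Tdp1-/- cells complemented with human TDP1, 400 cells/well, exposed to compounds plus 20 nM camptothecin for at least 48 h at 37 C; viability read as ATP content by CellTiter-Glo luminescence.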
HepG2 viability = kills HepG2 cells in TGF-b inhibitor counter-screen. HepG2 CAGA-GFP viability, ATP luminescence, 18 h. Potency, µM (top dose mostly 46.1 µM), most hits filed as cytotoxic. 0.76% of 410,000 active
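CellTiter-Glo luminescence gave cytotoxicity after 18 hours at 37 degrees C. The cells were HepG2 CAGA-GFP in 1% FBS DMEM, stimulated with 500 pg/mL TGF-beta after compound addition. %Activity was normalised to no-cell wells (complete cell-killing) and DMSO (no toxicity), and curves were fitted and classified.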
S2 tox = viability counter-screen for ATXN expression inhibitors; S2 cells (HEK-293 line with an ATXN2-luciferase reporter) viability, CellTiter-Fluor protease fluorescence, 24 h; Potency, µM (series often up to 56.7 µM), usual class: cytotoxic; 0.49% of 400,000 active; further: nearly all actives have a fitted effect of over 40% in size
TDP1 cell noCPT = qHTS for Inhibitors of human tyrosyl-DNA phosphodiesterase 1 (TDP1): qHTS in cells in absence of CPT; DT40 Tdp1-/- hTDP1 cells, no CPT, ATP luminescence, 48 h; 15% of 420,000 active; Potency, µM (top dose mostly 46.2 µM), hits mostly inhibitors; further: nearly all actives have a fitted effect of over 55% in size
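Seeded 400 DT40-hTDP1 cells/well (vehicle DMSO, no 20 nM CPT); pinned compounds; ≥48 hr at 37 °C; CellTiter-Glo luminescence as viability measure.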
TGFb inhibitor = inhibitors of TGF-b signaling. 1.2% of 410,000 active. HepG2 CAGA-GFP TGF-b/SMAD3 reporter, GFP fluorescence, 18 h; TGF-beta stimulated, 500 pg/mL final. Potency, µM (top dose mostly 46.1 µM), most hits filed as inhibitors; further: nearly all actives have a fitted effect of over 65% in size
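HEPG2 CAGA-GFP reporter cells (1000/well, DMEM with 1% FBS) received compounds, then recombinant TGF-beta at 500 pg/mL final for 18 hours at 37 degrees C. Per-cell GFP summed per well was normalised to unstimulated and stimulated DMSO controls before curve fitting.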
Of the large screens only hits and unclear results are named; the others gave an inactive call; ! = a repeat was not active. Compounds with a hit are over-represented: about 17% of the library has one in this group of screens. The call rests on the fitted dose curve; in most records, active means well fitted curve in the direction sought with a large enough effect; inconclusive means small, poorly fitted or top-dose-only effect, or another doubt; inactive means no such curve, though single readings can be large; an effect the other way counts as inactive or inconclusive.

COC(=O)c1ccc(NC2=C(Cl)C(=O)OC2OC(=O)c2ccccc2)cc1 (configuration not stated)	TDP1 cell CPT inconclusive, TDP1 cell noCPT inconclusive
CC(=O)OC1CC[C@]2(C)C(CCC3C2CC[C@]2(C)C(C4=CC(=O)OC4)C(OC(C)=O)CC32O)C1 (some centres not stated)	TDP1 cell noCPT inconclusive (no result: ATXN2 expr inh, HepG2 viability, S2 tox, TGFb inhibitor)
CCOC(=O)CCCc1cc[c]([Sb](=[O])([OH])[OH])cc1	TGFb inhibitor inconclusive (no result: ATXN2 expr inh, S2 tox)
c1ccc(-c2ccc(CN3Cc4ccccc4-n4nncc4C3)cc2)cc1	TDP1 cell CPT 4.6µM, TDP1 cell noCPT 5.2µM
CCOC(=O)C1(c2ccccc2)CCN(CCC(=O)Nc2ccc(C(=O)OC)cc2)CC1	TDP1 cell CPT 20.6µM, TDP1 cell noCPT inconclusive, TGFb inhibitor inconclusive
CN1c2cc(O)c(N=NC(N)=O)cc2CC1S(=O)(=O)O (configuration not stated)	TDP1 cell noCPT inconclusive (no result: HepG2 viability, S2 tox, TGFb inhibitor)
O=C1NC(=O)C(=Cc2ccc(Sc3ccccc3)o2)C(=O)N1	ATXN2 expr inh inconclusive, TDP1 cell CPT inconclusive, S2 tox inconclusive, TDP1 cell noCPT 15µM
CC[C@@H]1[C@@H](C)O[C@@](O)([C@@H](C)[C@H](O)[C@H](C)[C@H]2OC(=O)C=CC=C[C@@H](C)[C@@H]([C@@H](C)[C@@H](O)[C@H](C)[C@@]3(O)C[C@H](O[C@H]4C[C@H](O)[C@H](O)[C@H](C)O4)[C@H](CC)[C@@H](C)O3)OC(=O)C=CC=C[C@@H]2C)C[C@H]1O[C@H]1C[C@H](O)[C@H](O)[C@H](C)O1	ATXN2 expr inh 0.97µM (no result: TDP1 cell CPT, HepG2 viability, S2 tox, TDP1 cell noCPT, TGFb inhibitor)
CN1C(=O)N(C)C(=O)C2(Cc3cc(NC(=O)c4ccccc4)ccc3N3CCCC32)C1=O (configuration not stated)	none
Cc1cc(C)c(S(=O)(=O)NCC2CCC(C(=O)N3CCC4(CC3)OCCO4)CC2)c(C)c1 (configuration not stated)	none
O=C1NC(=O)C(=Cc2ccc(-c3ccc(S(=O)(=O)N4CCOCC4)cc3)o2)C(=O)N1	TDP1 cell CPT inconclusive, TDP1 cell noCPT inconclusive
CCCN(CC1CC1)CC(O)c1ccccc1 (configuration not stated)	TDP1 cell CPT 16.4µM, TDP1 cell noCPT 18.4µM
CC(C)c1ccc(NC(=O)C2CCC(CNS(=O)(=O)c3ccc4c(c3)CCCC(=O)N4)CC2)cc1 (configuration not stated)	TDP1 cell CPT 13µM, TDP1 cell noCPT 16.4µM
CCOC(=O)C1=C[C@@H](OC(CC)CC)[C@H](NC(C)=O)[C@@H](N)C1	none (no result: HepG2 viability, S2 tox, TGFb inhibitor)
COC1C(O)C(C)OC(OC2CCC3(C)C(CCC4C3C(O)CC3(C)C(C5=CC(=O)OC5)CCC43O)C2)C1O (configuration not stated)	ATXN2 expr inh 0.4µM, TDP1 cell CPT 1.8µM, S2 tox inconclusive, TDP1 cell noCPT 2.1µM, TGFb inhibitor 2µM
C=CCN1C(=O)/C(=C/c2ccc(Br)s2)C(=O)NC1=S	TDP1 cell CPT inconclusive, TDP1 cell noCPT 21µM, TGFb inhibitor inconclusive (no result: ATXN2 expr inh)
O=C1NC(=O)C(=Cc2ccc(-c3ccc(Cl)cc3)o2)C(=O)N1	ATXN2 expr inh inconclusive, TDP1 cell CPT 5.8µM, S2 tox 28µM, TDP1 cell noCPT 8.2µM, TGFb inhibitor inconclusive
COC(=O)C1=C(C)NC(=S)NC1c1ccc(N(CCCl)CCCl)cc1Cl (configuration not stated)	TDP1 cell CPT 9.2µM, S2 tox inconclusive, TDP1 cell noCPT 21µM
CN1c2ccccc2C(NCCCCCCC(=O)O)c2ccc(Cl)cc2S1(=O)=O (configuration not stated)	TDP1 cell noCPT inconclusive (no result: ATXN2 expr inh, HepG2 viability, S2 tox, TGFb inhibitor)
COc1ccc(/C=C2\C(=O)NC(=S)N(C)C2=O)cc1C	none
C[C@H]1O[C@@H](O[C@H]2[C@@H](O)C[C@@H](O[C@H]3[C@@H](O)C[C@H](O[C@H]4CC[C@@]5(C)[C@H](CC[C@@H]6[C@@H]5CC[C@]5(C)[C@@H](C7=CC(=O)OC7)CC[C@]65O)C4)O[C@@H]3C)O[C@@H]2C)C[C@H](O)[C@@H]1O	TDP1 cell CPT 0.32µM, TDP1 cell noCPT 0.11µM, TGFb inhibitor 0.32µM (no result: ATXN2 expr inh, S2 tox)
COC(=O)C1=C(c2cccc(OC)c2OC)C[C@@H]2CC[C@H]1N2C(=O)NCc1ccc(C(F)(F)F)cc1	TDP1 cell noCPT inconclusive
Cc1ccc(NC(=O)N(Cc2ccc3c(c2)OCO3)C2CCN(Cc3ccccc3)CC2)cc1C	ATXN2 expr inh inconclusive, TDP1 cell CPT inconclusive, S2 tox inconclusive, TDP1 cell noCPT 29.1µM, TGFb inhibitor inconclusive
Cc1ccc(CN2Cc3ccc(Br)cc3-n3nncc3C2)cc1	TDP1 cell CPT inconclusive, S2 tox inconclusive, TDP1 cell noCPT inconclusive, TGFb inhibitor inconclusive
COc1ccc(-n2c(/C=C/c3cccc(F)c3)nc3ccccc3c2=O)c(OC)c1	TDP1 cell CPT 13µM, TDP1 cell noCPT inconclusive
CC(C)Cc1nc(N2CCNCC2)c(C#N)c2c1CCC2	TDP1 cell CPT inconclusive, TDP1 cell noCPT 18µM
Cc1cc(Br)c(NC(=O)CN2CC=C(c3ccccc3)CC2)c(Br)c1	TDP1 cell noCPT inconclusive
CCOC(=O)C1(c2ccccc2)CCN(CCC(C#N)(c2ccccc2)c2ccccc2)CC1	TDP1 cell CPT 13µM, TDP1 cell noCPT 6.51µM
COC1C(O)C(OC2CC[C@]3(C=O)C4C(OC(C)=O)C[C@@]5(C)C(C6=CC(=O)OC6)CC[C@]5(O)C4CC[C@]3(O)C2)OC(C)C1OC(C)=O (some centres not stated)	none (no result: ATXN2 expr inh, HepG2 viability, S2 tox, TGFb inhibitor)
COc1ccc(-n2c(/C=C/c3cccc(F)c3)nc3ccccc3c2=O)cc1Cl	TDP1 cell CPT 21µM, TDP1 cell noCPT inconclusive, TGFb inhibitor inconclusive (no result: ATXN2 expr inh, S2 tox)
CCCCn1c(O)c(C(=O)/C=C/c2ccc3c(c2)OCO3)c(=O)[nH]c1=O	TDP1 cell CPT inconclusive, TDP1 cell noCPT inconclusive
O=S(=O)(c1ccc(F)cc1)N1CN2CCN(C2)C1	TDP1 cell CPT inconclusive, TDP1 cell noCPT inconclusive (no result: ATXN2 expr inh)
CCc1nc(N2CCNCC2)c(C#N)c2c1CSC(C)(C)C2	TDP1 cell CPT inconclusive, TDP1 cell noCPT inconclusive
O=P(Nc1cccnc1)(Oc1ccccc1Cl)Oc1ccccc1Cl	none
CC(C)CNC(=O)/C=C/C=C/CCCCCC/C=C/c1ccc2c(c1)OCO2	none
Oc1cc(Cl)cc(Cl)c1Cl	TDP1 cell CPT inconclusive, TGFb inhibitor inconclusive
CCOC(=O)c1cccc(C2=C(CNC(=O)c3nccs3)[C@H]3CC[C@@H](C2)N3Cc2ccccc2)c1	ATXN2 expr inh inconclusive, TDP1 cell CPT 15µM, S2 tox inconclusive, TDP1 cell noCPT 23µM
CC(C)c1ccc(NC(=O)Nc2nc(C(N)CCc3ccccc3)cs2)cc1 (configuration not stated)	ATXN2 expr inh 28µM, TDP1 cell CPT 5.8µM, HepG2 viability 7.9µM, S2 tox 28µM, TDP1 cell noCPT 4.6µM, TGFb inhibitor inconclusive
